Assay results as given in the supplement of paper PMC13380429.

Columns and labels:
[1] = test system: Vero E6 infected with SARS-CoV-2; experiment: morphology score (similarity to uninfected cells); higher = more like uninfected cells; conditions: 24 h
[2] = test system: Vero E6 infected with SARS-CoV-2; experiment: SARS-CoV-2 infection rate relative to infected DMSO; higher = more infection, active = 60 or less; conditions: 24 h

SMILES | morphology score [1] | SARS-CoV-2 infection rate [2]
O=C(NN1C(=O)[C@@H]2[C@@H]3C=C[C@@H]([C@H]4C[C@@H]34)[C@@H]2C1=O)c1ccc(C(F)(F)F)cc1 [tecovirimat] (10 µM) | -0.108 | 102% (inactive)
CCNC(=O)[C@H]1O[C@@H](n2cnc3c(N)nc(NCCc4ccc(CCC(=O)O)cc4)nc32)[C@H](O)[C@@H]1O (10 µM) | -0.0155 | 115% (inactive)
CN(C)Cc1ccc(-c2nc3cccc4c3n2CCNC4=O)cc1 (10 µM) | 0.092 | 97.5% (inactive)
FC(F)(F)c1cccc(C2=CCN(CCc3ccc4ccccc4c3)CC2)c1 [xaliproden] (10 µM) | -0.0559 | 108% (inactive)
CCCCCC(C)N (stereo unspecified) [tuaminoheptane] (10 µM) | -0.092 | 109% (inactive)
O=c1[nH]cnc2c([C@@H]3N[C@H](CO)[C@@H](O)[C@H]3O)c[nH]c12 [forodesine] (10 µM) | 0.155 | 103% (inactive)
CN1C(C(=O)Nc2ccccn2)=C(O)c2ccccc2S1(=O)=O [piroxicam] (10 µM) | 0.184 | 98.5% (inactive)
Cc1ccc2c(-c3ccccc3)nc(=O)n(C(C)C)c2c1 [proquazone] (10 µM) | 0.0698 | 103% (inactive)
C[C@@]12CC[C@@H]3[C@@](CC[C@H]4[C@@]3(C)CCC[C@@]4(C)C(=O)O)(CC1=O)C2 [isosteviol] (10 µM) | 0.144 | 100% (inactive)
O=C(Nc1cccc(Cl)c1)Nc1ncc(CCNc2ncnc3ccsc23)s1 (10 µM) | 0.393 | 80% (inactive)
Cc1cc(-c2nc3cc(F)ccc3s2)ccc1NC(=O)[C@@H](N)CCCCN [phortress] (10 µM) | -0.32 | 120% (inactive)
CCn1c2ccccc2c2cc(CNCc3ccccc3OC)ccc21 (10 µM) | 0.26 | 87% (inactive)
COc1ccc(-c2cc3nccn3c(Nc3ncccc3C(N)=O)n2)cc1OC (0.833333 µM) | 0.46 | 27% (active)
FCc1ccc(OCCOc2ccc(Cl)cc2Cl)c(Cl)n1 (10 µM) | -0.0669 | 116% (inactive)
O=C(NCCCCCCNC(=O)ON=C1CCCCC1)ON=C1CCCCC1 (10 µM) | 0.11 | 104% (inactive)
CN(C)c1nc(N)c(C(=O)Nc2cccnc2)nc1Cl (10 µM) | 0.226 | 79% (inactive)
c1ccc(CC2=NCCN2)cc1 [tolazoline] (10 µM) | 0.146 | 99.5% (inactive)
CC1(C)OC(=O)C(OCC2CC2)=C1c1ccc(S(C)(=O)=O)cc1 [firocoxib] (10 µM) | 0.218 | 84.5% (inactive)
Cc1cc(C(C#N)c2ccc(Cl)cc2)c(Cl)cc1NC(=O)c1cc(I)cc(I)c1O (stereo unspecified) [closantel] (10 µM) | 0.257 | 91.5% (inactive)
CC(C)Oc1ccc(-c2nc(-c3cccc4c3CC[C@H]4NCCC(=O)O)no2)cc1C#N (10 µM) | 0.181 | 96.5% (inactive)
COc1ccccc1CN[C@H]1CCCN[C@H]1c1ccccc1 (10 µM) | 0.24 | 86% (inactive)

SMILES | morphology score [1] | SARS-CoV-2 infection rate [2]
COc1cccc2c1c(O)c(C(=O)N(C)c1ccc(C(F)(F)F)cc1)c(=O)n2C [tasquinimod] (10 µM) | 0.168 | 92% (inactive)
CC1(C)S[C@@H]2[C@H](NC(=O)[C@H](N)c3ccc(O)cc3)C(=O)N2[C@H]1C(=O)O [amoxicillin] (10 µM) | -0.146 | 102% (inactive)
O=c1c2ccccc2nc2n1CCc1c-2[nH]c2ccccc12 [rutaecarpine] (10 µM) | 0.246 | 105% (inactive)
O=C(O)CCC/C=C\C[C@@H]1[C@@H](/C=C/[C@@H](O)COc2cccc(Cl)c2)[C@H](O)C[C@@H]1O (racemic) [cloprostenol-(+/-)] (10 µM) | -0.0265 | 110% (inactive)
C=C1CC[C@@]2(O)[C@H]3Cc4ccc(O)c5c4[C@@]2(CCN3CC2CC2)[C@H]1O5 [nalmefene] (10 µM) | -0.0409 | 112% (inactive)
CC(=O)CC(c1ccccc1)c1c(O)c2ccccc2oc1=O (stereo unspecified) [warfarin] (10 µM) | -0.0329 | 106% (inactive)
CC(C)C[C@H](NC(=O)[C@H](Cc1ccccc1)NC(=O)c1cnccn1)B(O)O [bortezomib] (10 µM) | -0.0961 | 96.5% (inactive)
CC1(C)S[C@@H]2[C@H](NC(=O)Cc3ccccc3)C(=O)N2[C@H]1C(=O)O [benzylpenicillin] (10 µM) | -0.0812 | 114% (inactive)
CCOC(=O)c1ccc(N2NC(=O)/C(=C/c3ccc([N+](=O)[O-])o3)C2=O)cc1 (10 µM) | 0.149 | 85% (inactive)
NCC(=O)Nc1ccc(-n2nc(C(F)(F)F)cc2-c2ccc3c(ccc4ccccc43)c2)cc1 (0.833333 µM) | -0.089 | 99.5% (inactive)
CCN(CC)CCOC(=O)C(c1ccccc1)c1ccccc1 [adiphenine] (10 µM) | -0.106 | 110% (inactive)
CN(C)Cc1ccc(S(=O)(=O)n2ccc(/C=C/C(=O)NO)c2)cc1 [resminostat] (0.833333 µM) | -0.101 | 116% (inactive)
NS(=O)(=O)c1cc(Cl)c(Cl)c(S(N)(=O)=O)c1 [diclofenamide] (10 µM) | 0.298 | 84.5% (inactive)
O=C(CCc1ccc(O)cc1)c1c(O)cc(O)cc1O[C@@H]1O[C@H](CO)[C@@H](O)[C@H](O)[C@H]1O [phlorizin] (10 µM) | 0.166 | 112% (inactive)
CN(C)CCC(c1ccccc1)c1ccccn1 (stereo unspecified) [pheniramine] (10 µM) | -0.131 | 110% (inactive)
O=C(OCCN1CCOCC1)c1cccnc1Nc1cccc(C(F)(F)F)c1 [morniflumate] (10 µM) | 0.0767 | 108% (inactive)
Cc1ncc([N+](=O)[O-])n1CC(O)CCl (stereo unspecified) [ornidazole] (10 µM) | 0.0809 | 107% (inactive)
NC(=O)CN1CC(c2ccccc2)CC1=O (stereo unspecified) [phenylpiracetam] (10 µM) | 0.175 | 94% (inactive)
COc1ccc(C(=O)c2c(C)n(CCN3CCOCC3)c3cc(I)ccc23)cc1 (10 µM) | 0.116 | 102% (inactive)
CN1CCN(CC/C=C2/c3ccccc3Sc3ccc(S(=O)(=O)N(C)C)cc32)CC1 [thiothixene] (10 µM) | 0.381 | 80.5% (inactive)
C[C@@H]1c2ccccc2CN1CC1=NCCN1 (racemic) (10 µM) | 0.0304 | 92.5% (inactive)

SMILES | morphology score [1] | SARS-CoV-2 infection rate [2]
CC1CCN(C(c2ccc(F)cc2)c2ccc(C(C)C(=O)O)cc2-c2ccc(C(F)(F)F)cc2)CC1 (stereo unspecified) (10 µM) | 0.0608 | 106% (inactive)
Cn1cnc2c(F)c(Nc3ccc(Br)cc3F)c(C(=O)NOCCO)cc21 [binimetinib] (0.833333 µM) | -0.00339 | 110% (inactive)
O=C(c1cc(S(=O)(=O)Nc2ccccc2F)c(F)cc1Cl)N1CCN2CCC[C@@H]2C1 (10 µM) | 0.0625 | 104% (inactive)
O=C1Nc2ccccc2C2(CCN(CCc3ccc(C(F)(F)F)cc3)CC2)O1 (10 µM) | -0.158 | 106% (inactive)
Nc1cc(C(F)(F)F)c(-c2cc(N3CCOCC3)nc(N3CCOCC3)n2)cn1 [buparlisib] (10 µM) | -0.0939 | 103% (inactive)
CNCc1ccc(C)c(NC(=O)c2ccc(Nc3nc(-c4ccccc4)c4ccccc4n3)cc2)c1 (0.833333 µM) | 0.213 | 98% (inactive)
Cc1cn([C@H]2C=C[C@@H](CO)O2)c(=O)[nH]c1=O [stavudine] (10 µM) | 0.031 | 106% (inactive)
Clc1cccc(/C=N/N=C/c2cccc(Cl)c2)c1 [3,3'-dichlorobenzaldazine] (10 µM) | 0.288 | 99% (inactive)
NC(=O)[C@@H]1CC[C@@H]2CN1C(=O)N2OS(=O)(=O)O [avibactam] (10 µM) | 0.0638 | 108% (inactive)
COc1cc(N)c(Cl)cc1C(=O)OCCCN1CCCCC1 (10 µM) | 0.0833 | 100% (inactive)
O=C(Nc1ccc(C(=O)O)c(O)c1)c1ccccc1 [benzoylpas] (10 µM) | 0.206 | 91.5% (inactive)
CCC[C@H](Nc1nc(-c2ccc(NC(=O)NCC)c(OC)c2)ncc1C)c1cccnc1 (10 µM) | -0.29 | 116% (inactive)
COc1nccnc1NS(=O)(=O)c1ccc(N)cc1 [sulfametopyrazine] (10 µM) | -0.162 | 112% (inactive)
NS(=O)(=O)c1cc2c(cc1Cl)NC(CC1CCCC1)NS2(=O)=O (stereo unspecified) [cyclopenthiazide] (10 µM) | 0.129 | 100% (inactive)
CCCC(=O)O[C@]1(C(=O)COC(C)=O)CC[C@H]2[C@@H]3C[C@H](F)C4=CC(=O)C=C[C@]4(C)[C@@]3(F)[C@@H](O)C[C@@]21C [difluprednate] (10 µM) | 0.215 | 100% (inactive)
Cc1cc(Cl)ccc1OCCCC(=O)NO [droxinostat] (10 µM) | 0.199 | 90% (inactive)
N#Cc1ccc2[nH]c(O)c(-c3ccc(CN4CCOCC4)cn3)c2c1 (10 µM) | -0.238 | 100% (inactive)
COC(=O)N[C@@H](C)CNc1nccc(-c2cn(C(C)C)nc2-c2cc(Cl)cc(NS(C)(=O)=O)c2F)n1 [Encorafenib (LGX818)] (0.833333 µM) | 0.0501 | 95% (inactive)
O=C1CN(/N=C/c2ccc([N+](=O)[O-])o2)C(=O)N1 [nitrofurantoin] (10 µM) | 0.168 | 112% (inactive)
CCC1(C)CC(=O)NC1=O (stereo unspecified) [ethosuximide] (10 µM) | 0.0477 | 104% (inactive)
CS(=O)(=O)Nc1ccc(-c2coc3cc(OCc4cccc(C(=O)O)c4)ccc3c2=O)cc1 (10 µM) | 0.0543 | 97% (inactive)
